The source of these data is PubChem BioAssay (NCATS).

Records with an inconclusive call do not appear. The source made the active and inactive calls. The call rests on the fitted dose curve; in most records, active means well fitted cell-killing curve with a large enough effect; inconclusive means small, poorly fitted or top-dose-only effect; inactive means flat fitted curve, though single readings scatter.
Potency means the concentration at half of the fitted maximal effect.

The assay is described as follows: Quantitative highthroughput screen to assess conditional lethalithy of P12 Ichikawa cells grown in Human Plasma-Like Medium with dialyzed fetal bovine serum (HPLM+ds) (AID 1963879). Further: nearly all actives have a fitted effect of over 35% in size. The conditions noted are these: ATP luminescence, 48 h; Potency: viability; series mostly up to 45.8 µM; viability: at the top concentration. The text has this: Assay Provider: Jason Cantor Ph.D.
Department of Biochemistry
University of Wisconsin-Madison, Madison, WI, USA
Chemical screening studies have identified drug sensitivities across hundreds of cancer cell lines but most putative therapeutics fail to translate. Discovery and development of drug candidates in models that more accurately reflect nutrient levels in human blood is a major challenge. Here we performed high-throughput screens in conventional versus Human Plasma-Like Medium (HPLM) to identify compounds that were "missed" when screening using the artificial culture condition. Sets of conditional anticancer compounds spanned phases of clinical development and included non-oncology drugs were assessed. […] We also traced conditional phenotypes for several chemotherapeutics to availability of HPLM-specific metabolites and confirmed others for compounds whose reported targets are encoded by nonessential genes. Our findings establish generalizable strategies for exploiting conditional lethality in HPLM to reveal therapeutic candidates and mechanisms of action in cancer cells.
Described herein are the results of each viability screens against three cell lines: NOMO1 (an acute myeloid leukemia cell line); P12-Ichikawa (a T-cell acute lymphoblastic leukemia); and SEM (a B-cell ALL). Each assay was screened using 3 different cell culture media: homemade human plasma-Like medium with 10% dialyzed fetal bovine serum (HPLM+ds); RPMI1640 with 10% untreated FBS and 5mM glucose (RPMI+s); and RPMI1640 with 10% dialyzed fetal bovine serum and 5 mM glucose (RPMI+ds).
PROTOCOL TABLE (as described by Inglese J, Shamu CE and Guy RK. 2007)
SEQUENCE No. (e.g., 1, 2, 3, etc.); […] (e.g., Cells, Incubation, Reagent, etc.); VALUE and DESCRIPTION.
1; Cells; 5 uL; white, solid bottom 1536-well Greiner assay plate.
2; Compounds; 23 nL; Kalypsis pin tool (Wako USA) equipped with a 1536-well pin head to transfer to the assay plates.
3; Incubation; 48 hours; 37C incubation.
4; Reagent; 3 uL; CellTiter Glo (Promega).
5; Incubation; 5 min, room temperature
6; Detection; Luminescence, Viewlux PerkinElmer.
NOTES (numbers refer to Sequence numbers above)
1. Briefly, 5 ul of cell reagent was dispensed using a Multidrop Combi Dispenser. The NOMO1 and SEM cells were plated at 500 cells/well and the P12-Ichikawa line at 1000 cells/well.
2. After seeding the cells, 23 nL of MIPE 4.1 library compounds (in DMSO) were added to each plate using a Kalypsys 1536 Pintool dispenser. Bortezomib at final concentration of […] and DMSO were added to each plate as positive and negative controls respectively. For each screen, MIPE 4.1 compounds were added over an eleven-point concentration range […] in 3-fold dilutions.
3. Each plate was covered with a stainless steel gasketed lid to prevent evaporation and incubated for 48 hour at 37C, 95% relative humidity, and 5% CO2.
4-5. Three microliter CellTilter-GloTM luminescent substrate mix (Promega) reagent was added to the assay plate and incubated at room temperature for 5 min.
6. The luminescence signal was measured using a ViewLux (PerkinElmer) multiplate reader with a 2 second exposure time per plate. Data for each compound were normalized as percent viability such that measurements for DMSO and the empty well controls in each plate were defined as 100% and 0%, respectively.
For `N#Cc1c(NC(=O)c2cccc3ccccc23)sc2c1CCCC2`, the Potency was 0.59 µM (active).

For `O=C1c2ccccc2-c2n[nH]c3cccc1c23`, the Potency is 14.8 µM (active).

What is called viability is a read-out of living cells in per cent, often relative to untreated cells. In the case of `O=NN(CCCl)C(=O)NCCCl`, the “viability” value was 89.5% (inactive).

With `O=C(Cc1cccc(OC(F)(F)F)c1)Nc1ccc(CCCCc2nnc(NC(=O)Cc3ccccn3)s2)nn1`, the “viability” value is 90% (inactive).

Regarding `CCCc1nc(C(C)(C)O)c(C(=O)O)n1Cc1ccc(-c2ccccc2-c2nn[nH]n2)cc1`, the “viability” value was 109% (inactive).

Take `O=C(Nc1nnc(-c2ccco2)o1)c1cc(-c2ccccc2)nc2ccccc12`: the Potency was 4.69 µM (active).

For the compound `N#Cc1c(N(CC(=O)O)CC(=O)O)sc(C(=O)O)c1CC(=O)O`, the Potency is 16.6 µM (active).

Consider `Cc1nc(Nc2ncc(C(=O)Nc3c(C)cccc3Cl)s2)cc(N2CCN(CCO)CC2)n1`, for which the Potency is 1.87 µM (active).

As for `C#CCN(C)CC1=Cc2ccccc2Oc2ccccc21`, the “viability” value was 102% (inactive).

As for `C=CC(=O)Nc1cc2c(Nc3ccc(F)c(Cl)c3)ncnc2cc1C#CC(C)(C)N1CCN(C)CC1`, the Potency was 5.26 µM (active).

Take `COc1cccc(OC)c1-c1cc(C(=O)NC2(C(=O)O)C3CC4CC(C3)CC2C4)nn1-c1ccnc2cc(Cl)ccc12` (stereo not given): the “viability” value was 89.1% (inactive).

With `O=[N+]([O-])c1cn2c(n1)OC[C@@H](OCc1ccc(OC(F)(F)F)cc1)C2`, the “viability” value is 97.8% (inactive).

Take `O=C(c1ccc(Nc2nccc(-c3cc4ccccc4s3)n2)cc1)N1CCC(N2CCCC2)CC1`: the Potency was 18.7 µM (active).

For the compound `O=C(C=Cc1ccc(/C=C/C(=O)Nc2ccc(C3=NCCN3)cc2)cc1)Nc1ccc(C2=NCCN2)cc1`, the “viability” value was 98.3% (inactive).

For `Cc1ccc(C(=O)Nc2ccc(Oc3cc4cnn(C)c4cc3-c3cn[nH]c3)c(F)c2)c(=O)n1-c1ccc(F)cc1`, the Potency is 6.6 µM (active).

As for `CC(O)C1C(=O)N2C(C(=O)O)=C(SC3CNC(C(=O)N(C)C)C3)C(C)C12` (stereo not given), the “viability” value is 93.9% (inactive).

On to `CCCCCCCN(CC)CCCC(O)c1ccc(NS(C)(=O)=O)cc1` (stereo not given), for which the Potency is 13.2 µM (active).

In the case of `COc1cc(NCc2ccc3nc(N)nc(N)c3c2C)cc(OC)c1OC`, the Potency is 2.35 µM (active).

As to `Cc1cccc(Nc2nc(-c3ccncc3)cs2)c1`, the “viability” value is 94.2% (inactive).

Turning to `COc1ccc(OC)c(-c2nnc3ccc(-c4ccc(OC)c(O[C@@H]5CCOC5)c4)nn23)c1`, the “viability” value is 80.2% (inactive).

Turning to `Nc1cccc(-c2cc3c(Oc4cccc(O)c4)ncnc3[nH]2)c1`, the Potency was 16.6 µM (active).

Take `O=C(NCCCCN1CCOCC1)c1cc2ccccc2o1`: the “viability” value was 97.3% (inactive).

Regarding `N#Cc1ccc(C(c2ccc(C#N)cc2)n2cncn2)cc1`, the “viability” value was 104% (inactive).

Take `COc1cc(Nc2ncc(F)c(Nc3ccc4c(n3)N(COP(=O)(O)O)C(=O)C(C)(C)O4)n2)cc(OC)c1OC`: the “viability” value is 94.9% (inactive).

`CCCNC(=O)Nc1ccc(Oc2ncnc3cc(OC)c(OC)cc23)cc1Cl`: the “viability” value was 97.5% (inactive).

In the case of `CNC(=O)c1ccccc1Sc1ccc2c(C=Cc3ccccn3)n[nH]c2c1`, the Potency is 7.43 µM (active).

Consider `NC(N)=NC(=O)c1nc(Cl)c(N)nc1N`, for which the Potency is 4.69 µM (active).

Take `NS(=O)(=O)c1cc(Cl)c(Cl)c(S(N)(=O)=O)c1`: the “viability” value was 104% (inactive).

Turning to `O=C(Nc1cccnc1)N1CCC(Cc2cccc(Oc3ccc(C(F)(F)F)cn3)c2)CC1`, the Potency was 8.33 µM (active).

Consider `CCN1C[C@H](C)n2c(c(O)c3c(=O)n(Cc4ccc(F)c(Cl)c4)nc(C(=O)NC)c32)C1=O`, for which the “viability” value is 113% (inactive).

As for `CC(=O)O[C@H]1C[C@@H]2CC[C@H]3[C@H]4C[C@H]([N+]5(C)CCCCC5)[C@@H](OC(C)=O)[C@@]4(C)CC[C@@H]3[C@@]2(C)C[C@H]1[N+]1(C)CCCCC1`, the “viability” value is 104% (inactive).

As for `C[C@@]12C(=O)OC(=O)[C@@]1(C)C1CCC2O1`, the Potency is 8.33 µM (active).

Turning to `Cc1cn[nH]c1`, the “viability” value was 106% (inactive).

For `O=C(NC1CC1)c1cccc(-c2ccc3c(NC(=O)C4CC4)n[nH]c3c2)c1`, the Potency was 10.5 µM (active).

Take `Cc1cccc(Nc2ccncc2S(=O)(=O)NC(=O)NC(C)C)c1`: the “viability” value was 96.7% (inactive).

Regarding `O=c1c(-c2ccc(O)cc2)coc2cc(O[C@@H]3O[C@H](CO)[C@H](O)[C@H](O)[C@H]3O)ccc12`, the “viability” value is 103% (inactive).

On to `CN[C@@H]1C[C@H]2O[C@@](C)([C@H]1OC)n1c3ccccc3c3c4c(c5c6ccccc6n2c5c31)C(=O)N[C@H]4O`, for which the Potency was 0.743 µM (active).

With `CC[C@H]1CN2CCc3cc(OC)c(OC)cc3[C@H]2C[C@@H]1C[C@@H]1NCCc2cc(OC)c(OC)cc21`, the Potency is 0.209 µM (active).

Regarding `COc1ccccc1OCCNCC(O)COc1cccc2[nH]c3ccccc3c12` (stereo not given), the “viability” value is 92.8% (inactive).

Turning to `COc1ccc2cccc(CCNC(C)=O)c2c1`, the “viability” value is 95.1% (inactive).
